# From PubChem
# Sampled rows, rich in hits. Any-hit rate of the full collection: about 4.5%.
# ssDAF-12 act – S. stercoralis DAF-12 nuclear receptor activators, primary screen, cell-based, luminescence, HEK293, GRIP1 co-expression, lit1-tk-luc; Nuclear hormone receptor DAF-12 (Strongyloides stercoralis); HEK293 ssDAF-12/GRIP1 lit1-tk-luc reporter; % of 3 µM dafachronic acid response; activation, % at 6.8 µM; actives 1% (n = 370,000);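 active = activation above the mean over all tested compounds plus 3 SD, cut at about 0.9% in these data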;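 note: 0% = DMSO-only wells and 100% = 3 µM delta7-dafachronic acid wells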
# hgDAF12 agonist – H. glycines DAF-12 receptor agonists, primary screen, cell-based, luminescence, HEK293, GAL4 fusion, UAS-luciferase | Nuclear hormone receptor DAF-12 (Heterodera glycines), GAL4 fusion | HEK293 GAL4-hgDAF12 UAS-luciferase reporter, agonist luminescence; normalized to butyrate control | activation, % at 6.8 µM | actives 1.8% (n = 370,000) | AID 687014, 2013;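 active = activation above a cutoff set at the mean of all screened compounds plus 3 SD, cut at about 10% in these data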;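 note: 0% = DMSO wells and 100% = sodium butyrate wells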
# hcDAF12 agonist – H. contortus DAF-12 nuclear receptor activators, primary screen, cell-based, luminescence, HEK293, lit1-tk-luc reporter; HEK293 hcDAF-12 lit1-tk-luc reporter; 0% DMSO, 100% Δ7-dafachronic acid; activation, % at 6.8 µM; actives 1.4% (n = 370,000);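 active = activation above the mean of all tested compounds plus 3 SD, cut at about 5.5% in these data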;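 note: 100% = response to 3 µM Δ7-dafachronic acid high control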
# FXN GAA850 act – FXN promoter activators, primary screen, cell-based, luciferase luminescence, HEK293 lucGAA850 | HEK293 lucGAA850 FXN promoter luciferase reporter, 24 h; percent of 10 µM SAHA response | activation, % at 6 µM | actives 0.56% (n = 360,000) | AID 540364, 2011;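 active = activation above the average of all compounds screened plus 3 SD, cutoff fixed separately per campaign, cut at about 7.5% in these data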;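 note: 0% = DMSO wells and 100% = 10 µM SAHA wells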
# DAX1 inh-1 – DAX1 (NR0B1) inhibitors, primary screen, cell-based, HEK293, Gal4-DAX1, luciferase luminescence. HEK293 Gal4-DAX1 luciferase reporter. inhibition, % at 6.75 µM. actives 0.99% (n = 340,000). AID 504766, 2011;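 active = inhibition above the mean over all tested compounds plus 3 SD, cut at about 4.2% in these data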;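 note: 0% = DAX1-transfected cells with DMSO and 100% = empty-vector control cells with DMSO; inhibition shows as a rise in luminescence from relieved DAX1 repression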
# DAX1 inh-2 – DAX1 (NR0B1) inhibitors on StAR promoter, primary screen, cell-based, luminescence, SF-1 (NR5A1), full-length DAX-1; HEK293T StAR-luciferase reporter, SF-1/DAX-1 repression relief; inhibition, % at 6.8 µM; actives 1.1% (n = 370,000); AID 652010, 2013;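 active = inhibition above the mean over all tested compounds plus 3 SD, cut at about 3.6% in these data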;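 note: 0% = DAX-1 cells with DMSO and 100% = cells lacking DAX-1 with DMSO; higher inhibition means more luminescence from relief of DAX-1 repression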
# hgDAF12 conf – H. glycines DAF-12 receptor agonists, confirmation, cell-based, luminescence, HEK293, GAL4-LBD fusion | shares compounds with hgDAF12 agonist | HEK293 GAL4-hgDAF12 luciferase reporter, agonist mode; percent of butyrate response | activation, % at 6.8 µM | actives 80% (n = 3,300);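 active = mean activation over triplicate wells above the hit cutoff derived from the earlier primary screen, cut at about 11% in these data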;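 note: 0% = DMSO low control and 100% = 2 mM sodium butyrate high control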
# LXR ag 2 – LXR agonists, Gal4 luciferase reporter, confirmation, counter-screen for hgDAF-12 agonist project, cell-based, luminescence, HEK293, H. glycines campaign; 3,300 tested, under 10 active; activation, % at 6.8 µM; shares compounds with hgDAF12 agonist; 24 h;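 active = mean activation of the triplicate above a set limit carried over from the primary screen, none filed active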
# Target sequence (P55055 whole entry, looked up, the tested form may be a part): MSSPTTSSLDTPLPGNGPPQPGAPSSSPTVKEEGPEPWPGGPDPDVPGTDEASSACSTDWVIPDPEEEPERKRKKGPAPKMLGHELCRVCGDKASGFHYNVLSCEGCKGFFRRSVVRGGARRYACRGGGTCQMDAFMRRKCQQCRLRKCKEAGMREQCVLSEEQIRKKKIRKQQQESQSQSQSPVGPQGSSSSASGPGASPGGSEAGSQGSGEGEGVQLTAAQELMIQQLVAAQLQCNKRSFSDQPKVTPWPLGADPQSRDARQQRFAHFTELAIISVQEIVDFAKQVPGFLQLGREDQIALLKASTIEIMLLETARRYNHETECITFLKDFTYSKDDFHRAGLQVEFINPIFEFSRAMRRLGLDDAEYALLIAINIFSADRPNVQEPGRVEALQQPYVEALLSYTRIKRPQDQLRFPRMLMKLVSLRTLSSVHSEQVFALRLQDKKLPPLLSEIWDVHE
# Starred values were filed as active, the others as inactive; . = no result given.
SMILES,ssDAF-12 act,hgDAF12 agonist,hcDAF12 agonist,FXN GAA850 act,DAX1 inh-1,DAX1 inh-2,hgDAF12 conf,LXR ag 2
COCCNC(=O)c1noc2c1CCc1cc(OC)ccc1-2,1,14*,2,1,1,2,12*,1
FC(F)(F)c1ccccc1C(C#Cc1ccccc1)NCc1ccc2c(c1)OCO2 (configuration not stated),0,0,-2,.,.,-1,.,.
Cc1ccc(N(Cc2cc(=O)[nH]c3ccccc23)C(=O)C(C)C)cc1,-1,8,1,1,4,1,.,.
C(=C\c1nnc(-c2cccs2)o1)/c1ccccc1,0,18*,4,4,3,3.7*,16*,1
COc1ccc(N2CCCN(CC(=O)Nc3ccccc3C)CC2)cc1,0,3,-3,.,.,0,.,.
COc1ccc(-c2nc3n(c2C)CCC3)cc1,-1,1,0,1,2,0,.,.
CCc1ccc(NC(=O)c2ccccc2SC)cc1,1,16*,1,4,2,3,4,0
CCOC(=O)c1sc(NC(=O)c2cc3ccccc3o2)nc1C,-1,4,1,2,1,3,.,.
COc1cccc(C(=O)NC(=S)Nc2ccc(N(C)C)cc2)c1,-1,18*,0,4,0,1,12*,0
CSCCNC(=O)c1ccc(C(C)(C)C)cc1,1.1*,16*,4,2,0,3,16*,1
CCOc1ccc(NC(=O)c2ccco2)cc1,0,15*,2,2,0,4,13*,1
COc1cccc(C(=O)Nn2cnnc2)c1OC,-2,1,2,-2,2,0,.,.
COc1cc(Cl)ccc1OCc1cc(C(=O)N2CCN(C)C(=O)[C@@H]2C)no1,0,14*,5.8*,2,3,3,13*,0
O=C(c1cc(-c2ccccc2)on1)N1CCCCCC1,0,13*,4,7,1,2,15*,1
Cc1cc(=O)[nH]c(-c2ccccc2O)n1,.,.,.,0,1,.,.,.
Cc1nn(-c2cccc([N+](=O)[O-])c2)c(N)c1-c1ccccc1,-1,14*,1,5,1,1,11*,0
C/C(=N/NC(=O)c1ccc(Br)o1)c1ccncc1,1,18*,2,2,5.7*,2,0,0
CCCCCCCCN1C(=O)[C@@H](CC(=O)NCC2CCCCC2)C[C@@]2(C(=O)OC)C1=C[C@H](COCc1ccccc1)O[C@@H]2C,0,2,3,.,.,0,.,.
CS(=O)(=O)Nc1ccc(-c2cncc3nccn23)cc1,-1,1,1,-1,.,0,.,.
Cc1ccn(-c2ccc(NC(=O)c3cccs3)cc2)n1,0,17*,5,2,0,3,17*,1
Cc1cccc(/C=C\c2nc3ccccc3c(=O)[nH]2)c1,0,15*,5,-3,1,3.6*,21*,1
